Test results taken from PubChem BioAssay AID624255 (Broad Institute, 2012).
In all, about 77,000 compounds went through this assay and about 4,600 (6%) were called active. Not shown: some 1% with an inconclusive outcome. Shown is part of a subset that was picked to be rich in actives. Unmarked numbers belong to inactive results.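 Rule for the calls: active = mean inhibition above about 93%, with at least 55% of replicates each passing it (limit read from the data, passing the limit was not always enough); inconclusive = only one of those two conditions holds; inactive = neither condition holds.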

Experiment: growth inhibition of T. cruzi in host fibroblasts – cell-based, beta-gal Tulahuen parasites, NIH3T3 host, luminescence, primary screen (AID 624255)
Conditions: T. cruzi beta-gal in NIH3T3, GalScreen luminescence, 90 h; at 8.34 µM; stronger effect = higher value

SMILES	inhibition
C[C@@H]1CN([C@H](C)CO)S(=O)(=O)c2ccc(C#CC3CC3)cc2O[C@H]1CN(C)Cc1ccccc1F	81.5%
CO[C@@H]1CN(C)C(=O)c2cc(NC(=O)c3cccc(F)c3)ccc2OC[C@H](C)N(C)C[C@@H]1C	13.5%
Cc1ccc(-c2ccc([C@H]3[C@H](CO)N4CCCCN(Cc5cncnc5)C[C@@H]34)cc2)cc1	96% (active)
CCCNC(=O)C[C@H]1CC[C@@H]2[C@H](COC[C@H](O)CN2S(=O)(=O)c2ccccc2F)O1	11.7%
CCCN1C[C@H](C)[C@@H](OC)CN(C)C(=O)c2cc(NS(=O)(=O)CC)ccc2OC[C@H]1C	-88%
CO[C@@H]1CN(C)C(=O)c2ccc(NS(=O)(=O)c3cn(C)cn3)cc2OC[C@H](C)N(CCC(F)(F)F)C[C@@H]1C	40.1%
O=C(C[C@H]1CC[C@H](NC(=O)c2ccc3c(c2)OCO3)[C@H](CO)O1)NCc1ccc(Oc2ccccc2)cc1	-47.4%
CCCNC(=O)[C@H]1[C@H](CO)[C@H]2Cn3c(ccc(C4=CCCC4)c3=O)[C@H]2N1C(=O)CC	6.67%
Cc1noc(C)c1NC(=O)Nc1ccc2c(c1)C(=O)N([C@H](C)CO)C[C@H](C)[C@@H](CN(C)S(C)(=O)=O)OCCCC[C@H](C)O2	11.5%
CCC(=O)N1CCCCN2[C@H](CO)[C@@H](c3ccc(-c4cccnc4)cc3)[C@H]2C1	88.7%
C[C@H]1CCCCO[C@H](CN(C)Cc2ccccc2)[C@@H](C)CN([C@@H](C)CO)C(=O)c2cc(NC(=O)c3ccccc3)ccc2O1	102% (active)
O=C(Cc1ccncc1)Nc1ccc2c(c1)[C@@H]1C[C@H](CC(=O)N3CCCCC3)O[C@H](CO)[C@@H]1O2	14.2%
C[C@@H]1CN([C@H](C)CO)C(=O)c2cccc(NC(=O)c3nc4ccccc4s3)c2O[C@H]1CN(C)S(=O)(=O)c1ccc(Cl)cc1	55.8%
O=C(C[C@@H]1CC[C@@H]2[C@H](COC[C@H](O)CN2S(=O)(=O)c2ccc(F)cc2)O1)NCc1ccc(Cl)c(Cl)c1	54.2%
C[C@@H]1CCCCO[C@H](CN(C)S(=O)(=O)c2cccs2)[C@H](C)CN([C@@H](C)CO)C(=O)c2cc(NS(=O)(=O)c3cccs3)ccc2O1	-8.67%
C[C@@H]1CN([C@@H](C)CO)S(=O)(=O)c2ccc(-c3ccncc3)cc2O[C@@H]1CN(C)C(=O)C1CCC1	76.2%
Cc1ccc(S(=O)(=O)N2C[C@@H](O)COC[C@@H]3O[C@H](CC(=O)NCc4ccc(Cl)c(Cl)c4)CC[C@H]32)cc1	97.5% (active)
C[C@@H]1CCCCO[C@@H](CN(C)CC2CC2)[C@@H](C)CN([C@H](C)CO)C(=O)c2cc(NC(=O)C3CCCCC3)ccc2O1	89%
COc1cccc(S(=O)(=O)N[C@@H]2CC[C@H](CCNC(=O)Cc3ccncc3)O[C@@H]2CO)c1	-52.5%
C[C@H](O)C#Cc1ccc2c(c1)O[C@H](CN(C)Cc1cccnc1)[C@@H](C)CN([C@H](C)CO)S2(=O)=O	34.8%
N#Cc1cccc(-c2ccc([C@H]3[C@@H](CO)N4CCCCN(C(=O)Nc5ccccc5)C[C@H]34)cc2)c1	75.3%
COCC(=O)N(C)C[C@H]1Oc2cc(C#CC3CCCC3)ccc2S(=O)(=O)N([C@H](C)CO)C[C@@H]1C	22.9%

SMILES	inhibition
C[C@@H]1CCCCO[C@@H](CN(C)Cc2ccc3c(c2)OCO3)[C@@H](C)CN([C@@H](C)CO)C(=O)c2cc(NC(=O)Nc3ccccc3)ccc2O1	99.9% (active)
O=C(Nc1ccc(Cl)cc1)N1C[C@@H]2[C@H](c3ccccc31)[C@@H](CO)N2C(=O)c1cccnc1	-10.9%
C[C@@H]1CCCCO[C@H](CN(C)Cc2ccc(Cl)c(Cl)c2)[C@@H](C)CN([C@@H](C)CO)C(=O)c2cc(NC(=O)Nc3ccccc3)ccc2O1	70.7%
COc1cccc(NC(=O)N[C@@H]2CC[C@H](CC(=O)NCc3ccccn3)O[C@H]2CO)c1	-39.2%
CNC[C@H]1Oc2cc(C#Cc3ccccn3)ccc2S(=O)(=O)N([C@H](C)CO)C[C@@H]1C	92.5%
CN1CCN(C(=O)C[C@H]2CC[C@H]3[C@H](COc4ccc(NC(=O)C5CC5)cc4C(=O)N3C)O2)CC1	14.2%
O=C(CCN1CCCCC1)NCC[C@H]1CC[C@@H](NC(=O)C2CCOCC2)[C@H](CO)O1	26.2%
COCC(=O)N(C)C[C@@H]1Oc2cc(C#CC3CC3)ccc2S(=O)(=O)N([C@H](C)CO)C[C@H]1C	-43%
C[C@@H]1CN([C@@H](C)CO)C(=O)Cc2cc(NS(=O)(=O)c3ccc(Cl)cc3)ccc2O[C@H]1CN(C)Cc1ccc(C(F)(F)F)cc1	-1.87%
CS(=O)(=O)N1[C@H](C(=O)NCc2ccncc2)[C@@H](CO)[C@@H]2Cn3c(ccc(C4=CCCCC4)c3=O)[C@@H]21	58.6%
CCCNC(=O)c1cc2c(c(-c3cccc(-c4ccc(F)cc4)c3)n1)[C@@H](CCO)N([S@](=O)C(C)(C)C)C2	87.5%
COc1ccccc1NC(=O)N1CCCCN2[C@H](C1)[C@H](c1ccc(-c3ccccc3)cc1)[C@@H]2CO	119% (active)
CCC(=O)N(C)C[C@@H]1Oc2ncc(C#Cc3ccccc3)cc2C(=O)N([C@@H](C)CO)C[C@H]1C	87.1%
O=C(C[C@@H]1CC[C@@H](NC(=O)Nc2ccc(F)cc2)[C@H](CO)O1)NCCN1CCCC1	30.1%
O=C(NCC1CC1)[C@@H]1[C@@H](CO)[C@@H]2Cn3c(ccc(C4=CCCC4)c3=O)[C@H]1N2CCC(F)(F)F	-0.412%
C[C@@H]1CCCCO[C@H](CN(C)S(=O)(=O)c2cccs2)[C@H](C)CN([C@H](C)CO)C(=O)c2cc(NC(=O)c3ccccc3)ccc2O1	88.6%
COCC#Cc1ccc2c(c1)O[C@H](CN(C)C(=O)CC1CC1)[C@@H](C)CN([C@@H](C)CO)S2(=O)=O	72.2%
C[C@H]1CN([C@@H](C)CO)S(=O)(=O)c2ccc(-c3cncnc3)cc2O[C@H]1CN(C)Cc1ccncc1	25.1%
COCC(=O)N1C[C@H](C)[C@@H](OC)CN(C)C(=O)c2cc(NC(=O)c3ccc(OC)cc3)ccc2OC[C@H]1C	5.7%
C[C@H]1CN([C@@H](C)CO)S(=O)(=O)c2ccc(C3=CCCC3)cc2O[C@@H]1CN(C)Cc1ccccc1	99.6% (active)
C[C@H](O)C#Cc1ccc2c(c1)O[C@@H](CN(C)CC1CCCC1)[C@H](C)CN([C@@H](C)CO)S2(=O)=O	13.4%
C[C@H](NC(=O)C[C@H]1CC[C@H]2[C@@H](COC[C@H](O)CN2C(=O)Nc2cc(Cl)cc(Cl)c2)O1)c1ccccc1	20.2%

SMILES	inhibition
COc1cccc(S(=O)(=O)N2CCCCN3[C@H](CO)[C@H](c4ccc(C#CC5CC5)cc4)[C@H]3C2)c1	118% (active)
C[C@H](CO)N1C[C@H](C)[C@H](CN(C)Cc2ccc(-c3ccccc3)cc2)Oc2ccc(NC(=O)Nc3ccc(F)cc3)cc2CC1=O	100% (active)
O=C(Nc1ccc(F)cc1)N[C@@H]1CC[C@H](CC(=O)N2CCCCC2)O[C@H]1CO	-3.48%
CO[C@@H]1CN(C)C(=O)c2cc(NC(=O)Nc3cccc(F)c3)ccc2OC[C@H](C)N(C)C[C@@H]1C	-11.1%
C[C@@H]1CN([C@H](C)CO)S(=O)(=O)c2ccc(-c3ccccc3)cc2O[C@@H]1CN(C)C(=O)C1CC1	84.2%
C[C@H]1CN([C@@H](C)CO)S(=O)(=O)c2ccc(C#CC3CCCC3)cc2O[C@H]1CN(C)C(=O)Cc1ccncc1	118% (active)
O=S(=O)(c1ccccc1)N1CC[C@@H]2[C@H]1c1cc(C#Cc3cccc(F)c3)ccc1N[C@@H]2CO	102% (active)
COCC#Cc1ccc([C@@H]2[C@H](CO)N3CCCCN(C(=O)CN(C)C)C[C@@H]23)cc1	107% (active)
CC(C)NC(=O)N(C)C[C@H]1Oc2ncc(C#CC3CCCCC3)cc2C(=O)N([C@H](C)CO)C[C@@H]1C	84.2%
COCC(=O)N(C)C[C@@H]1Oc2ncc(C#Cc3ccccc3OC)cc2C(=O)N([C@@H](C)CO)C[C@H]1C	113% (active)
C[C@@H]1CCCCO[C@@H](CN(C)S(=O)(=O)c2ccc(F)cc2)[C@@H](C)CN([C@@H](C)CO)C(=O)c2cc(NC(=O)Nc3ccc(F)cc3)ccc2O1	55.8%
C[C@H]1CN([C@@H](C)CO)C(=O)c2cccc(NC(=O)Nc3ccccc3)c2O[C@H]1CN(C)S(=O)(=O)c1ccc(F)cc1	-95%
C[C@@H](NC(=O)[C@H]1[C@H](CO)[C@H]2Cn3c(cccc3=O)[C@H]2N1C(=O)C1CC1)c1ccccc1	-11.1%
C[C@H]1CN([C@@H](C)CO)C(=O)c2cc(-c3cccc(F)c3)cnc2O[C@@H]1CN(C)S(C)(=O)=O	36.8%
CCCC(=O)Nc1ccc2c(c1)C(=O)N(C)C[C@@H](OC)[C@@H](C)CN(Cc1cncnc1)[C@@H](C)CO2	-11%
C[C@H](CO)N1C[C@H](C)[C@@H](CN(C)Cc2cccnc2)Oc2cc(C3=CCCC3)ccc2S1(=O)=O	93.1%
COc1ccccc1S(=O)(=O)Nc1ccc2c(c1)C(=O)N(C)C[C@H](OC)[C@H](C)CN[C@H](C)CO2	9.95%
C[C@@H]1CN([C@H](C)CO)C(=O)c2cc(NC(=O)Nc3cccc4ccccc34)ccc2O[C@@H](C)CCCCO[C@H]1CN(C)S(=O)(=O)c1cccs1	23.5%
C[C@@H]1CN([C@@H](C)CO)C(=O)c2cc(NC(=O)Nc3ccc4c(c3)OCO4)ccc2O[C@@H](C)CCCCO[C@@H]1CN(C)Cc1ccccc1	41.8%
CCCC#Cc1ccc2c(c1)O[C@H](CN(C)C(=O)C1CCCCC1)[C@H](C)CN([C@H](C)CO)S2(=O)=O	68.4%
